From PubChem BioAssay AID1159580 (chemical genetic matrix, 2015)
The campaign covered roughly 5,500 compounds. About 2,000 (36%) were called active. About 18% were inconclusive and are not listed. The list shows a part of the results. Values without a mark were called inactive. Rule as the data show it: active = normalized growth mostly below about 0.91 (no sharp cut-off); inconclusive = no clear call, values can overlap the other calls; inactive = mostly above about 0.92.

Assay: chemical genetic growth profiling, strain panel (AID 1159580);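 also: tested at 20 µM; growth read once vehicle control cultures reached saturation at 30 °C; 1 = growth at the plate median or of vehicle wells; lower values mean less growth of the strain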
Conditions: S. cerevisiae deletion strains, growth OD

`O=C(CCSc1cccs1)Nc1cccc(C(F)(F)F)c1` showed a normalized growth (locus YAR019C, strain CDC15, stronger effect = lower value) of 0.936, a normalized growth (locus YBL105C, strain PKC1, stronger effect = lower value) of 0.922 and a normalized growth (locus YBR135W, strain CKS1, stronger effect = lower value) of 0.929. It also gave a normalized growth (locus YBR136W, strain MEC1, stronger effect = lower value) of 0.911, a normalized growth (locus YBR160W, strain CDC28, stronger effect = lower value) of 0.926 and a normalized growth (locus YDL017W, strain CDC7, stronger effect = lower value) of 0.922. For the same molecule, the normalized growth (locus YDL028C, strain MPS1, stronger effect = lower value) was 0.93, the normalized growth (locus YDL101C, strain DUN1, stronger effect = lower value) was 0.921 and the normalized growth (locus YDL108W, strain KIN28, stronger effect = lower value) was 0.946. For the same molecule, the normalized growth (locus YDL132W, strain cdc53, stronger effect = lower value) was 0.92, the normalized growth (locus YDL214C, strain PRR2, stronger effect = lower value) was 0.911 and the normalized growth (locus YDR052C, strain DBF4, stronger effect = lower value) was 0.948. For the same molecule, the normalized growth (locus YDR054C, strain cdc34, stronger effect = lower value) was 0.916, the normalized growth (locus YDR226W, strain ADK1, stronger effect = lower value) was 0.93 and the normalized growth (locus YDR477W, strain SNF1, stronger effect = lower value) was 0.966. The normalized growth (locus YER123W, strain YCK3, stronger effect = lower value) was 0.915, the normalized growth (locus YER133W, strain GLC7, stronger effect = lower value) was 0.965 and the normalized growth (locus YFL009W, strain cdc4, stronger effect = lower value) was 0.945. For the same molecule, the normalized growth (locus YFL029C, strain CAK1, stronger effect = lower value) was 0.925, the normalized growth (locus YFR003C, strain YPI1, stronger effect = lower value) was 0.93 and the normalized growth (locus YFR019W, strain FAB1, stronger effect = lower value) was 0.931. For the same molecule, the normalized growth (locus YFR028C, strain CDC14, stronger effect = lower value) was 0.952, the normalized growth (locus YGR040W, strain KSS1, stronger effect = lower value) was 0.961 and the normalized growth (locus YGR052W, strain FMP48, stronger effect = lower value) was 0.952. The normalized growth (locus YGR092W, strain DBF2, stronger effect = lower value) was 0.872, the normalized growth (locus YHR030C, strain SLT2, stronger effect = lower value) was 0.84 (active) and the normalized growth (locus YHR079C, strain IRE1, stronger effect = lower value) was 0.853. For the same molecule, the normalized growth (locus YHR082C, strain KSP1, stronger effect = lower value) was 0.884, the normalized growth (locus YHR205W, strain SCH9, stronger effect = lower value) was 0.807 and the normalized growth (locus YIL147C, strain SLN1, stronger effect = lower value) was 0.927. The normalized growth (locus YJL095W, strain BCK1, stronger effect = lower value) was 0.888, the normalized growth (locus YJL128C, strain PBS2, stronger effect = lower value) was 0.865 and the normalized growth (locus YJL157C, strain FAR1, stronger effect = lower value) was 0.949. For the same molecule, the normalized growth (locus YJR016C, strain ILV3, stronger effect = lower value) was 0.92, the normalized growth (locus YJR066W, strain TOR1 (second series), stronger effect = lower value) was 0.992 and the normalized growth (locus YJR066W, strain TOR1, stronger effect = lower value) was 0.905. For the same molecule, the normalized growth (locus YKL048C, strain ELM1, stronger effect = lower value) was 0.92, the normalized growth (locus YKL067W, strain YNK1, stronger effect = lower value) was 0.927 and the normalized growth (locus YKL101W, strain HSL1, stronger effect = lower value) was 0.911. For the same molecule, the normalized growth (locus YKL193C, strain SDS22, stronger effect = lower value) was 0.913, the normalized growth (locus YKL203C, strain TOR2, stronger effect = lower value) was 1.01 and the normalized growth (locus YLR113W, strain HOG1, stronger effect = lower value) was 0.711 (active). The normalized growth (locus YLR133W, strain CKI1, stronger effect = lower value) was 0.936, the normalized growth (locus YLR403W, strain SFP1, stronger effect = lower value) was 0.965 and the normalized growth (locus YML070W, strain DAK1, stronger effect = lower value) was 0.891. The normalized growth (locus YMR001C, strain CDC5, stronger effect = lower value) was 0.924, the normalized growth (locus YMR205C, strain PFK2 (second series), stronger effect = lower value) was 0.913 and the normalized growth (locus YMR277W, strain FCP1, stronger effect = lower value) was 0.919. The normalized growth (locus YNL006W, strain LST8, stronger effect = lower value) was 0.938, the normalized growth (locus YNL020C, strain ARK1, stronger effect = lower value) was 0.923 and the normalized growth (locus YNL161W, strain CBK1, stronger effect = lower value) was 0.918. The normalized growth (locus YNL183C, strain NPR1, stronger effect = lower value) was 0.857, the normalized growth (locus YNL207W, strain RIO2, stronger effect = lower value) was 0.921 and the normalized growth (locus YNL222W, strain SSU72, stronger effect = lower value) was 0.923. The normalized growth (locus YNL307C, strain MCK1 (second series), stronger effect = lower value) was 0.88, the normalized growth (locus YOL078W, strain AVO1, stronger effect = lower value) was 0.917 and the normalized growth (locus YOL136C, strain PFK27, stronger effect = lower value) was 0.889. For the same molecule, the normalized growth (locus YOR061W, strain CKA2, stronger effect = lower value) was 0.927, the normalized growth (locus YOR119C, strain RIO1, stronger effect = lower value) was 0.964 and the normalized growth (locus YOR231W, strain MKK1, stronger effect = lower value) was 0.854. It also gave a normalized growth (locus YOR329C, strain SCD5, stronger effect = lower value) of 0.921, a normalized growth (locus YPL031C, strain PHO85, stronger effect = lower value) of 0.961 and a normalized growth (locus YPL153C, strain RAD53, stronger effect = lower value) of 0.962. The normalized growth (locus YPL204W, strain HRR25, stronger effect = lower value) was 0.953, the normalized growth (locus YPL209C, strain IPL1, stronger effect = lower value) was 0.92 and the normalized growth (locus YPL256C, strain CLN2, stronger effect = lower value) was 0.796 (active). The normalized growth (locus YPR025C, strain CCL1, stronger effect = lower value) was 0.932, the normalized growth (locus YPR106W, strain ISR1, stronger effect = lower value) was 0.918 and the normalized growth (locus YPR111W, strain DBF20, stronger effect = lower value) was 0.901. The normalized growth (strain NNK1, stronger effect = lower value) was 0.888 and the normalized growth (strain TSCII, stronger effect = lower value) was 0.921.
